Test results published in PubChem BioAssay (EPA / NIEHS).
Values joined by “and” are separate entries in the source; they are usually repeats but may differ in a detail not shown here. Equal entries are not always repeated. Results filed as inconclusive are left out. A structure can be active in one record and inactive in another. Active and inactive are the calls of the source. How the source made its calls, unless noted: active means hit-call score of the fitted dose curve at least 0.9, where 1 is the maximum; inconclusive means response in the unintended direction; inactive means score below 0.9.

Experiments:
[1] = read-out: xenobiotic metabolism (CYP1A1), CYP1A1 (gene 1543); test: CLD_CYP1A1_24hr: CellzDirect (CLD) Gene Expression Assay for xenobiotic metabolism (CYP1A1) at 24 hours (AID 2283673);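 further: CYP1A1 mRNA level by quantitative nuclease protection with chemiluminescence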
Procedure, shortened: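 Transcript levels were read at 24 h by qNPA chemiluminescence in human liver primary cells. Cells got daily fresh dosing at multiple concentrations (vehicle 0.2% DMSO). Induction fitted upward against DMSO; phase-contrast cytotoxicity annotated.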

[2] = read-out: Cytochrome P450 2B6 (Homo sapiens) (UniProt P20813); test: CLD_CYP2B6_6hr: CellzDirect (CLD) Gene Expression Assay for xenobiotic metabolism (CYP2B6) at 6 hours (AID 2283677);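 further: actives raise CYP2B6 transcript above DMSO baseline so AC50 marks an inducer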
Procedure, shortened: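 CYP2B6 transcript levels, read by chemiluminescent qNPA, were fitted for increase versus DMSO baseline; cultured human liver hepatocytes from two donor preparations were harvested 6 h after exposure to test chemicals at multiple concentrations.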

[3] = CCTE_Padilla_ZF_144hpf_TERATOSCORE: (Legacy) CCTE's 144 Hour Post-fertilization zebrafish Assay Teratoscore, Padilla Lab (AID 2283679; active means hit-call score of the fitted dose curve at least 0.9, where 1 is the maximum; inactive means score below 0.9;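 on AC50: zebrafish embryos with chorions exposed by immersion from 6-8 hpf to 5 dpf with daily renewal; teratogenicity score from eye scoring of death hatching and malformations at 144 hpf; higher score means more developmental defects relative to DMSO baseline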)
Procedure, shortened: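 Larvae scored by eye at 144 hpf for death, hatching and malformations after a day in clean Hanks'. Before that, daily-renewed exposure at 80 uM (0.4% DMSO, 26C) from roughly 6-8 hpf through 5 dpf, 4 embryos per chemical.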

[4] = read-out: xenobiotic metabolism (CYP1A2), CYP1A2 (gene 1544); test: CLD_CYP1A2_24hr: CellzDirect (CLD) Gene Expression Assay for xenobiotic metabolism (CYP1A2) at 24 hours (AID 2283683)
Procedure, shortened: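 CYP1A2 mRNA induction measured by quantitative nuclease protection (chemiluminescent) in human primary hepatocytes 24 h after multi-concentration chemical dosing with daily fresh solutions. DMSO (0.2%) baseline; positive-direction fitting; morphology-based cytotoxicity noted.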

[5] = read-out: Cytochrome P450 2B6 (Homo sapiens) (UniProt P20813); test: CLD_CYP2B6_48hr: CellzDirect (CLD) Gene Expression Assay for xenobiotic metabolism (CYP2B6) at 48 hours (AID 2283699);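 further: actives raise transcript level above DMSO so potency reflects induction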
Procedure, shortened: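 CYP2B6 transcript induction, read by quantitative nuclease protection (S1 digestion, chemiluminescent detection) 48 h after dosing, is fitted upward against 0.2% DMSO. Cultured human liver primary cells, two donor preparations, received fresh chemical daily over multiple concentrations.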

[6] = CLD_ACTIN_6hr: CellzDirect (CLD) Gene Expression Assay for Baseline Control (Actin) at 6 hours (AID 2283676);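 further: active means increased actin mRNA relative to DMSO vehicle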
Procedure, shortened: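 Baseline actin transcript level measured by qNPA (S1 nuclease protection, chemiluminescence) in human hepatocyte cultures 6 h after chemical exposure; 0.2% DMSO vehicle as reference, cytotoxicity noted from morphology.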

[7] = read-out: Glyceraldehyde-3-phosphate dehydrogenase (Homo sapiens) (UniProt P04406); test: CLD_GAPDH_6hr: CellzDirect (CLD) Gene Expression Assay for Baseline Control (Glyceraldehyde 3-phosphate dehydrogenase) at 6 hours (AID 2283681);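 further: active means increased signal relative to DMSO vehicle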
Procedure, shortened: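 GAPDH baseline-control readout from qNPA (S1 nuclease digestion, probe hybridization, chemiluminescence) in lysates of cultured human hepatocytes harvested 6 h post-dosing. Chemicals tested at multiple concentrations versus 0.2% DMSO vehicle; microscopy-based cytotoxicity flagged yes/no.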

[8] = read-out: ABC Transporter (ABCB1), ABCB1 (gene 5243); test: CLD_ABCB1_24hr: CellzDirect (CLD) Gene Expression Assay for ABC Transporter (ABCB1) at 24 hours (AID 2283684)
Procedure, shortened: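 ABCB1 mRNA induction versus 0.2% DMSO vehicle was read by qNPA chemiluminescence at 24 h. Cultured human hepatocytes from two donor preparations received daily fresh dosing, and phase-contrast cytotoxicity calls were annotated alongside the data.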

[9] = read-out: Cytochrome P450 2B6 (Homo sapiens) (UniProt P20813); test: CLD_CYP2B6_24hr: CellzDirect (CLD) Gene Expression Assay for xenobiotic metabolism (CYP2B6) at 24 hours (AID 2283686)
Procedure, shortened: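 qNPA chemiluminescent measurement of mRNA at 24 hours in human primary hepatocyte cultures from two donor preparations, with daily fresh dosing and 0.2% DMSO vehicle as baseline. Morphology-based cytotoxicity flagged yes/no.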

[10] = read-out: Cytochrome P450 2C9 (Homo sapiens) (UniProt P11712); test: CLD_CYP2C9_24hr: CellzDirect (CLD) Gene Expression Assay for xenobiotic metabolism (CYP2C9) at 24 hours (AID 2283688)
Procedure, shortened: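 Induction of CYP2C9 mRNA was quantified by quantitative nuclease protection assay (chemiluminescence), gain of signal versus 0.2% DMSO vehicle, 24 h after dosing. Human primary hepatocytes (two donors) received fresh chemical daily at multiple concentrations; morphology-based cytotoxicity flagged yes/no.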

[11] = read-out: HMG-CoA synthase (HMGCS2), HMGCS2 (gene 3158); test: CLD_HMGCS2_24hr: CellzDirect (CLD) Gene Expression Assay for HMG-CoA synthase (HMGCS2) at 24 hours (AID 2283691)
Procedure, shortened: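 qNPA with S1 nuclease digestion and chemiluminescent detection gave HMGCS2 transcript levels, fitted upward against 0.2% DMSO vehicle. Cultured human hepatocytes (two donors) received fresh compound daily and were harvested at 24 h; phase-contrast morphology flagged cytotoxicity.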

[12] = read-out: Glyceraldehyde-3-phosphate dehydrogenase (Homo sapiens) (UniProt P04406); test: CLD_GAPDH_24hr: CellzDirect (CLD) Gene Expression Assay for Baseline Control (Glyceraldehyde 3-phosphate dehydrogenase) at 24 hours (AID 2283692)
Procedure, shortened: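 GAPDH baseline-control readout: qNPA chemiluminescent mRNA signal in human primary hepatocytes harvested 24 h after daily dosing, normalised to 0.2% DMSO with positive fitting direction; cytotoxicity annotated by phase-contrast morphology.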

[13] = read-out: ABC Transporter (ABCB1), ABCB1 (gene 5243); test: CLD_ABCB1_48hr: CellzDirect (CLD) Gene Expression Assay for ABC Transporter (ABCB1) at 48 hours (AID 2283695)
Procedure, shortened: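 ABCB1 mRNA was measured by quantitative nuclease protection assay (chemiluminescence) 48 h after dosing. Human hepatocyte cultures from two separate donors received fresh dosing solutions daily for two days, with 0.2% DMSO as vehicle. Positive-direction fit against DMSO.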

[14] = read-out: glucuronosyltransferase (UGT1A1), UGT1A1 (gene 54658); test: CLD_UGT1A1_24hr: CellzDirect (CLD) Gene Expression Assay for glucuronosyltransferase (UGT1A1) at 24 hours (AID 2283696)
Procedure, shortened: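 UGT1A1 transcript induction was measured by quantitative nuclease protection assay (chemiluminescence) in human hepatocyte cultures 24 h after daily fresh dosing, with 0.2% DMSO as vehicle and baseline.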

[15] = read-out: Cytochrome P450 2C19 (Homo sapiens) (UniProt P33261); test: CLD_CYP2C19_48hr: CellzDirect (CLD) Gene Expression Assay for xenobiotic metabolism (CYP2C19) at 48 hours (AID 2283700);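 further: fitted upward so actives raise CYP2C19 mRNA above the 0.2% DMSO vehicle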
Procedure, shortened: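 CYP2C19 mRNA induction read by chemiluminescent quantitative nuclease protection assay after 48 h, with fresh compound added daily for two days to cultured human liver hepatocytes. Activity fitted upward against 0.2% DMSO vehicle.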

[16] = read-out: HMG-CoA synthase (HMGCS2), HMGCS2 (gene 3158); test: CLD_HMGCS2_6hr: CellzDirect (CLD) Gene Expression Assay for HMG-CoA synthase (HMGCS2) at 6 hours (AID 2283682);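 further: actives raise HMGCS2 transcript above the 0.2% DMSO vehicle baseline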
Procedure, shortened: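 HMGCS2 transcript induction read by quantitative nuclease protection with chemiluminescence, 6 h after dosing of primary human hepatocytes. Baseline was 0.2% DMSO vehicle; phase-contrast morphology gave a yes/no cytotoxicity annotation.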

[17] = CLD_ACTIN_48hr: CellzDirect (CLD) Gene Expression Assay for Baseline Control (Actin) at 48 hours (AID 2283702)
Procedure, shortened: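 Background-control actin mRNA read by qNPA chemiluminescence at 48 h. Human hepatocyte cultures from two donors received fresh multi-concentration chemical doses daily for two days; 0.2% DMSO served as vehicle baseline.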

[18] = read-out: xenobiotic metabolism (CYP1A2), CYP1A2 (gene 1544); test: CLD_CYP1A2_48hr: CellzDirect (CLD) Gene Expression Assay for xenobiotic metabolism (CYP1A2) at 48 hours (AID 2283703)
Procedure, shortened: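 Cytotoxicity was flagged yes/no from morphology, while CYP1A2 transcript induction was detected by qNPA chemiluminescence after a 48-hour exposure. Human primary hepatocyte cultures from separate donors received fresh dosing solutions daily over two days, with 0.2% DMSO as vehicle and baseline.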

[19] = read-out: ABC Transporter (ABCB11), ABCB11 (gene 8647); test: CLD_ABCB11_48hr: CellzDirect (CLD) Gene Expression Assay for ABC Transporter (ABCB11) at 48 hours (AID 2283697)
Procedure, shortened: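 Induction of ABCB11 mRNA relative to 0.2% DMSO, measured at 48 h by qNPA chemiluminescence. Cultured human hepatocytes (two donors) received fresh dosing solutions at several concentrations on two consecutive days.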

Measured: AC50

Glyceraldehyde-3-phosphate dehydrogenase (Homo sapiens), sequence (P04406 whole entry, looked up): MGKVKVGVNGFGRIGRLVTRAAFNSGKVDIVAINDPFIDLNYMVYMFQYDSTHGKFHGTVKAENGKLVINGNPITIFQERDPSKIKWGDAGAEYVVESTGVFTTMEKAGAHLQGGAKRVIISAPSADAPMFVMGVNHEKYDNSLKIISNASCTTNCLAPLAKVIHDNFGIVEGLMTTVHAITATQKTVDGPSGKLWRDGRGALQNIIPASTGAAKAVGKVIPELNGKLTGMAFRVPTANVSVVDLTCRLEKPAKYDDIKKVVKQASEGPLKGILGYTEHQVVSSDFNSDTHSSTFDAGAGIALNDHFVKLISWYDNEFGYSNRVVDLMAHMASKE
Cytochrome P450 2C19 (Homo sapiens), sequence (P33261 whole entry, looked up): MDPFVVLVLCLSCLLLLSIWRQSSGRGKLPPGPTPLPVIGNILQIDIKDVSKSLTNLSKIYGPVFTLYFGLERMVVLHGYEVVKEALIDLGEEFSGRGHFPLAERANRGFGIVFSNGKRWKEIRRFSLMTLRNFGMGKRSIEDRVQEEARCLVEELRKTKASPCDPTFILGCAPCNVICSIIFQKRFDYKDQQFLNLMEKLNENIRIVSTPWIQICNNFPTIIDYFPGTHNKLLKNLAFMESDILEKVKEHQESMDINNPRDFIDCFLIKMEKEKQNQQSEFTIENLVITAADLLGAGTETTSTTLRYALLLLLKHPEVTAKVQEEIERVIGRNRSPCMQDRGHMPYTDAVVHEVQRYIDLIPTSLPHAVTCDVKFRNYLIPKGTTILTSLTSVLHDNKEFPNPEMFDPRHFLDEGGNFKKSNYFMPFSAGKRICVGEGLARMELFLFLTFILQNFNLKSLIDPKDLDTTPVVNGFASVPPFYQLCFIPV

CON(C)C(=O)Nc1ccc(Cl)c(Cl)c1
active: [1] 1.82 µM | [2] 1.83 µM | [3] 60.1 µM | [4] 1.29 µM | [5] 1.31 µM

C=CC1(C)OC(=O)N(c2cc(Cl)cc(Cl)c2)C1=O (configuration not stated)
active: [1] 0.317 µM | [3] 145 µM | [4] 2.47 µM | [9] 7.15 µM
not listed: [2] | [16] | [17] | [18] | [19]
inactive: all other assays above

Cc1ccc(-c2c(Cl)nc(C#N)n2S(=O)(=O)N(C)C)cc1
inactive: [6] | [7] | [16] | [12] | [13] | [14] | [17]
active: [3] 5.47 µM | [4] 0.521 µM

N#CC(CCc1ccc(Cl)cc1)(Cn1cncn1)c1ccccc1 (configuration not stated)
inactive: [16] | [10] | [12] | [13] | [15] | [17]
active: [1] 2.64 µM | [3] 25.8 µM | [4] 1.24 µM | [9] 0.389 µM | [5] 0.434 µM

O=C(O)COc1nc(Cl)c(Cl)cc1Cl
not listed: [2] | [6] | [8] | [9] | [15] | [17] | [19]
inactive: all other assays above

Cc1cc(Cl)ccc1OCC(=O)O
not listed: [2] | [4] | [8] | [9] | [12] | [16] | [18] | [19]
inactive: all other assays above

COc1nc(C)nc(NC(=O)NS(=O)(=O)c2ccccc2CCC(F)(F)F)n1
inactive: [6] | [3] | [7] | [16] | [4] | [10] | [11] | [12] | [13] | [14] | [19] | [17]
active: [4] 1.7 µM and 11 µM | [5] 2.5 µM and 990 nM and 836 nM

COC(=O)C(C)Oc1ccc(Oc2ccc(Cl)cc2Cl)cc1 (configuration not stated)
inactive: [6] | [7] | [16] | [4] | [10] | [11] | [12] | [13] | [14] | [19] | [5] | [15] | [17]
active: [3] 5.23 µM | [5] 20 µM

O=C(O)c1nc(Cl)ccc1Cl
active: [16] 1.89 µM | [4] 9.48 µM | [19] 6.55 µM | [5] 4.4 µM
inactive: [6] | [3] | [7] | [4] | [11] | [15]

N#Cc1cc(Br)c(O)c(Br)c1
active: [3] 15.3 µM | [4] 33.4 µM
inactive: [6] | [7] | [16] | [12] | [13] | [14]

CCOP(=S)(OCC)SCn1c(=O)oc2cc(Cl)ccc21
inactive: [16] | [14]
active: [1] 5.28 µM | [3] 13.5 µM | [4] 3.97 µM | [9] 3.97 µM | [5] 1.06 µM

CC1COC(Cn2cncn2)(c2ccc(Oc3ccc(Cl)cc3)cc2Cl)O1 (configuration not stated)
active: [3] 5.5 µM | [4] 0.729 µM
inactive: [6] | [2] | [7] | [16] | [13] | [14] | [5] | [15] | [17]
